Results: PubChem BioAssay (NCATS)
Results filed as inconclusive are left out. Active and inactive are the calls of the source. Calls come from the whole dose curve; as a rule, active = well fitted inhibition curve with a large enough effect; inconclusive = small, poorly fitted or top-dose-only effect; inactive = flat fitted curve, though single readings scatter.

Assay: P-glycoprotein substrates identified in KB-8-5-11 adenocarcinoma cell line, qHTS therapeutic library screen (AID 1346987); note: nearly all actives have a fitted effect of over 65% in size
Conditions: KB-8-5-11 (P-gp overexpressing) viability, CellTiter-Glo, 72 h; series mostly up to 44.5 µM; activity change, negative = cytotoxicity: at the top concentration
Procedure, shortened: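 P-gp-mediated resistance screen: KB-8-5-11 cells treated 72 h with compounds in dose-response. CellTiter-Glo viability.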
% is set by controls: 0 for no effect and ±100 for the full control effect; potency is the fitted concentration of half-maximal effect.

SMILES | activity change, negative = cytotoxicity | Potency | outcome
CC(C)c1noc(C2CCN(c3ncnc(Nc4ccc(S(C)(=O)=O)cc4F)c3[N+](=O)[O-])CC2)n1 | -22% (inactive) | – | –
Cc1cc(C)nc(SCC(=O)Nc2ncc(Cc3cccc4ccccc34)s2)n1 | -17.4% (inactive) | – | –
Cc1[nH]c2ccccc2c1CCNCc1ccc(/C=C/C(=O)NO)cc1 | – | 0.366 µM (active) | –
Cc1cccc(C)c1N(CCCc1cccnc1)C(=O)C(C)N (stereo unspecified) | -29.3% (inactive) | – | –
CCC(CC)C(=O)OC12C(OC(=O)C(C)C)C(C)C3(O)C(C=C(CO)CC4(O)C(=O)C(C)=CC43)C1C2(C)C (stereo unspecified) | -15.3% [at 17.3 µM] (inactive) | – | –
COC(=O)/C=C/C=C/C(=O)OC1C=C2COC(=O)C2(O)C2(C)CCCC(C)(C)C12 (stereo unspecified) | 3.63% [at 17.3 µM] (inactive) | – | –
C[C@H]1CC[C@@]2(OC1)O[C@H]1CC3C4CC[C@H]5C[C@@H](O)CC[C@]5(C)C4=CC(=O)[C@]3(C)[C@H]1[C@@H]2C (stereo partly specified) | -1.11% [at 17.3 µM] (inactive) | – | –
CC(=O)OC/C(=C/C(=O)O)CC[C@@H]1C(C=O)=CC[C@@H]2C(C)(C)CCC[C@@]12C | -8.98% (inactive) | – | –
CCC(CC)Nc1nc(C)c(-c2ccc(OC(F)(F)F)cc2OC)nc1OC | -0.463% (inactive) | – | –
Cc1ccc(-c2cn3c4c(sc3n2)CCCC4)cc1 | -19% (inactive) | – | –
CC(=O)O[C@H]1C[C@@H]2CC[C@@H]3[C@H](CC[C@@]4(C)[C@H]3C[C@H](N3CC[N+](C)(C)CC3)[C@@H]4OC(C)=O)[C@@]2(C)C[C@@H]1N1CC[N+](C)(C)CC1 | 9.53% (inactive) | – | –
COC(=O)C1=COC(O[C@@H]2O[C@H](CO[C@@H]3O[C@H](COC(=O)/C=C\c4ccc(O)cc4)[C@@H](O)[C@H](O)[C@H]3O)[C@@H](O)[C@H](O)[C@H]2O)C2C(CO)=CCC12 (stereo partly specified) | 3.67% [at 17.3 µM] (inactive) | – | –
NC(=O)c1cccc2[nH]c(-c3ccc(C4CCCN4)cc3F)nc12 (stereo unspecified) | -6.51% (inactive) | – | –
O=C(Nc1ccc(N2C(=O)[C@@H]3[C@H](C2=O)[C@@H]2C=C[C@H]3C2)c(Cl)c1)c1ccccn1 | -35.5% (inactive) | – | –
Nc1nc(Nc2ccc3c(c2)CCC(N2CCCC2)CC3)nn1-c1cc2c(nn1)-c1ccccc1CCC2 (stereo unspecified) | – | 14.6 µM (active) | –
COc1cc(C(=O)NCC2(N(C)C)CCCC2)cc(OC)c1OCc1ccccc1 | -22.3% (inactive) | – | –
CC1CCCC[C@H]2C(=O)C=C[C@H](O)[C@@H]2CC(=O)O1 (stereo partly specified) | – | 7.31 µM (active) | –
CCCCCc1ccc(/C=C/C(=O)Nc2cc(Cl)ccc2C(=O)O)cc1 | -13.6% (inactive) | – | –
Cn1cc(-c2ccc(F)c(C(F)(F)F)c2)nc1C1CCN(c2ncnc3[nH]ncc23)CC1 | 4.47% [at 17.3 µM] (inactive) | – | –
Cc1ccc(O)cc1Nc1ccnc(Nc2cccc(C(N)=O)c2)n1 | – | 23.1 µM (active) | –
CCOC(=O)N1CCC(N2CCC[C@@H](NC(=O)c3ccccc3C)C2)CC1 | -6.31% (inactive) | – | –
N#CC(CCCN1CCC(O)(c2ccc(Cl)cc2)CC1)(c1ccccc1)c1ccccc1 | – | 20.6 µM (active) | –
C=C1C(=O)OC2C3=C(C)C(=O)CC3C(C)CC(O)C12 (stereo unspecified) | -0.957% (inactive) | – | –
CC(C)=CCCC1(C)C2CCC1(C)C(O)C2 (stereo unspecified) | -16.2% (inactive) | – | –
C=C1C(=O)OC2C=C(C)CC/C=C(\CO)CC(O)C12 (stereo unspecified) | – | – | inactive
C=CC(=O)Nc1cc(-n2c(=O)ccc3cnc4ccc(-c5ccc(NS(C)(=O)=O)cc5)cc4c32)ccc1C | – | – | inactive
